Shown are actives, neighbours in structure and some others; about 0.9% of the full set was active somewhere.
gsp antagonist = qHTS for Antagonists of gsp, the Etiologic Mutation Responsible for Fibrous Dysplasia/McCune-Albright Syndrome: qHTS | Potency, µM (highest dose often 76.9 µM), for the others: at the top dose activity change, negative = inhibition, hits mostly inhibitors | gsp-mutant cells, cAMP HTRF, 30 min | hit rate 0.4% among 340,000 | AID 624288, 2012; calls by dose curve; cell line not stated here;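 note: intracellular cAMP measured with PDE inhibitor Ro 20-1724 present during compound exposure; potency is the fitted concentration of half-maximal effect; % is set by controls: 0 for no effect and ±100 for the full control effect; nearly all actives have a fitted effect of over 65% in size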
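HTRF cAMP read-out (cAMP-d2 plus anti-cAMP antibody-K in lysis buffer, 30 min RT). Before lysis, cells are exposed to compounds with […] for 30 min at 37C in DPBS containing Ca/Mg, BSA and Tween 20.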
RXFP1 ag = qHTS Assay for Agonists of the Relaxin Receptor RXFP1 | Relaxin receptor 1 (Homo sapiens), Q9HBX9 | HEK293T-RXFP1 cAMP TR-FRET, 30 min; response scale: percent of porcine relaxin response, buffer zero | Potency, µM (top dose mostly 57.5 µM), for inactives: top-dose activation, hits mostly activators | hit rate 0.3% among 370,000 | AID 2676, 2010; active = well fitted activation curve with a large enough effect; inconclusive = small, poorly fitted or top-dose-only effect; note: potency is the fitted concentration of half-maximal effect; % is set by controls: 0 for no effect and ±100 for the full control effect; nearly all actives have a fitted effect of over 60% in size
Target sequence (Q9HBX9 whole entry, looked up): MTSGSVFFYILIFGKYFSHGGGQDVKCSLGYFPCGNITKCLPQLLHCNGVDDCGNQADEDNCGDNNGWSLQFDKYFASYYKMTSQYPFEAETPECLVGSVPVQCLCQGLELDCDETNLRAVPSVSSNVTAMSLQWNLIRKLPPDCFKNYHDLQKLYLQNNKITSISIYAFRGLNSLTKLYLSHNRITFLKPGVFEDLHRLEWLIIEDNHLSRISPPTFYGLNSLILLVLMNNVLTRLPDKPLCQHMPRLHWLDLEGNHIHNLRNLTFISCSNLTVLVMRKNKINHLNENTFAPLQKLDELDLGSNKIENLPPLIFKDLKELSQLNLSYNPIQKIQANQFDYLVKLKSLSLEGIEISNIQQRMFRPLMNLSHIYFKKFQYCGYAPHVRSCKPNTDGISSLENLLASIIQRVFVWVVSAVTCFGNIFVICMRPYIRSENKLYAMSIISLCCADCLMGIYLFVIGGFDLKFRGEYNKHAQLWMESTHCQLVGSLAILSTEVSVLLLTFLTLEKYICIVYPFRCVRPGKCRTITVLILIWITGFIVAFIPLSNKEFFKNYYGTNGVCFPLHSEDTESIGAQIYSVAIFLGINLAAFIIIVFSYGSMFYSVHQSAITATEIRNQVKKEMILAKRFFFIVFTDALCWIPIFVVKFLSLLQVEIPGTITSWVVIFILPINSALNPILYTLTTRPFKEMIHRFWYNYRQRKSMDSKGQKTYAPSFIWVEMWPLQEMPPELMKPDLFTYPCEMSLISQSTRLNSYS
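HEK293T cells stably expressing RXFP1 were pretreated with the PDE4 inhibitor Ro 20174, exposed to compounds for 30 min at 37C, lysed, and cAMP was read by TR-FRET. Data normalized to buffer (basal) and 29 nM porcine relaxin (100%).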
gsp ag = qHTS for Agonist of gsp, the Etiologic Mutation Responsible for Fibrous Dysplasia/McCune-Albright Syndrome: qHTS; Potency, µM (titrated, usually from 76.9 µM), for the others: at the top dose activation (cAMP increase), usual class: activators; hit rate 0.13% among 340,000; gsp mutant cells, cAMP HTRF, 30 min; AID 624287, 2012; active = well fitted activation curve with a large enough effect; inconclusive = small, poorly fitted or top-dose-only effect, or another doubt; inactive = no such curve, though single readings can be large or run the other way; cell line not stated here;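 note: phosphodiesterase inhibitor Ro 20-1724 added with compounds to block cAMP breakdown; potency is the fitted concentration of half-maximal effect; nearly all actives have a fitted effect of over 60% in size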
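Cells in DMEM/10% FBS with G418 were pretreated with compounds in DMSO plus […] (300 uM stock) for 30 min at 37C. cAMP was measured by HTRF (cAMP-d2 plus anti-cAMP antibody-K) after 30 min at room temperature.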
RXFP1 antag = qHTS Assay for Antagonists of the Relaxin Receptor RXFP1; Relaxin receptor 1 (Homo sapiens), Q9HBX9; HEK293-RXFP1, relaxin-stimulated cAMP HTRF, 30 min; stronger effect = lower value; activity change, negative = inhibition, % at 57.5 µM; hit rate 0.59% among 350,000; AID 1259400, 2018;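 active = activity change of -60% or lower, but not beyond a set lower limit; inconclusive = change between -60% and -40%, or beyond the set limit; inactive = change above -40%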; note: % is set by controls: 0 for no effect and ±100 for the full control effect
The depositor's hits bear a star; ? = inconclusive; · = not tested or not shown; ! = not active in a repeat; [ ] = remark or other dose.

SMILES | gsp antagonist | RXFP1 ag | gsp ag | RXFP1 antag
Cc1cc(C)c2c(CC(=O)Nc3ccccc3C(F)(F)F)coc2c1 | · | 0.2% | · | -3.4
CC(CNC(=O)c1ccc(Cn2c(=O)c3cccn3c3cccnc32)cc1)c1ccccc1 (configuration not stated) | · | -0.9% | · | -0.6
CCOC(=O)/C(=N\Nc1ccccc1Cl)N1CC(C)OC(C)C1 (configuration not stated) | -13.2% | 1.6% | 26.1% | -67.3*
COc1c(OC(C)=O)ccc(/C=C/c2ccc3ccccc3n2)c1[N+](=O)[O-] | 25.1µM* | 1.5% | -24.5% | -32.6
COCCOC(=O)c1c(-c2ccccc2)c(-c2ccccc2)nn(C)c1=O | · | 0.3% | · | -18.2
Cc1cccc(CSc2nc(-c3cccs3)ccc2C#N)c1 | · | 6.7% | · | ·
CCC(=O)Nc1ccc(N2CCN(C(=O)c3cccs3)CC2)cc1 | -21.2% | 1.0% | 3.1% | 1.5
CCCn1c(/C=C/c2ccccc2)nc2ccccc21 | ? | 10.7% | -0.3% | -86.1*!
C/C(CC(=O)Nc1ccc2c(c1)OCCO2)=N\NC(=O)COc1ccc(C)cc1 | 0.3% | 1.4% | ? | -76.6*
CCn1c(/C=N/c2nc3ccccc3n2C)nc2ccccc21 | 6.4% | 0.4% | 6.3% | 12.3
Cc1cc(=O)oc2cc(O[C@@H]3SC[C@@H](O)[C@H](O)[C@H]3O)ccc12 | · | · | · | 7.7
CCOC(=O)Cc1csc(NC(=O)COc2ccc(N(C)S(=O)(=O)c3cccs3)cc2)n1 | 35.5µM* | 2.7% | -42.7% | -14.4
COc1cccc(-n2c(SCc3ccc(F)cc3)nc3c([nH]c4ccccc43)c2=O)c1 | · | 2.6% | · | ·
CC(=O)Nc1cccc(C(=O)Nc2ccccc2C(=O)O)c1 | ? | 0.2% | 0.4% | 0.0
COCCNC(=O)c1cn(C)c2ccc(S(=O)(=O)N3CCCC3)cc2c1=O | 50.1µM* | 4.9% | 4.3% | -3.8
O=C(O)/C=C/C(=O)Nc1ccc(C2(c3ccc(NC(=O)/C=C/C(=O)O)cc3)c3ccccc3-c3ccccc32)cc1 | 1.2% | -0.4% | -18.6% | -61.2*
COc1ccc(CC(=O)Nc2cccc(-c3nnc(-c4cccc(C)c4)o3)c2)cc1OC | 31.6µM* | 0.3% | 15.9% | -20.1
Cc1ccc(Nc2nc3nonc3[nH]c2=O)cc1C | -22.0% | 0.2% | -22.6% | -12.9
Cn1cnnc1Sc1nc2c(c(=O)n(C)c(=O)n2C)n1C | 10.0% | · | 22.4µM* | 3.6
Cc1cc(C)nc(SCc2cc(=O)c(OC(=O)c3ccc(Cl)c([N+](=O)[O-])c3)co2)n1 | 35.5µM* | 4.8% | -38.1% | -3.2
Cc1nc(-c2ccccc2)sc1CCNC(=O)C(=O)Nc1ccc(F)c(Cl)c1 | · | 2.9% | · | ·
O=C(/C=C/c1ccccc1Cl)c1ccccc(=O)c1O | 4.1% | 5.4% | -57.8% | -79.1*
COCCCNC(=O)c1ccc(OC)c(OC2CCN(C(C)C)CC2)c1 | 50.1µM* | 1.9% | 20.1% | 1.1
CCOc1ccc(C(=O)NCC(c2ccco2)S(=O)(=O)c2cccs2)cc1 (configuration not stated) | · | -1.0% | · | -7.9
CN(C)c1oc(-c2ccc(COc3ccccc3)o2)nc1C#N | · | -0.9% | · | -4.0
Cc1c(C#N)c2ncn(Cc3ccccn3)c(=O)c2n1-c1ccccc1 | 28.2µM* | 1.8% | 10.5% | 6.8
CCOC(=O)c1cc(-c2ccc(C)cc2)n(CCC(=O)NCCc2ccc(C)cc2)c1C | · | 4.9% | · | ·
Cc1cc(C)n(-c2ccc(C(=O)Nc3ccc(C)c(S(=O)(=O)N4CCOCC4)c3)cc2)n1 | 35.5µM* | -2.2% | -0.6%[15.4 µM] | -23.0
CCc1cc2cc(C(=O)Nc3ccc(F)cc3)sc2s1 | 30.8% | ? | ? | 9.8

Bioassay records as filed in PubChem.
